In all, about 360,000 compounds went through this assay and about 80 (0.02%) were called active. This excerpt belongs to a sample that is enriched for actives. Values without a mark were called inactive.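 The calls were made as follows: active = activation above the run cutoff, the mean activation of all test compounds plus 3 SD (cut at about 40% in these data); inactive = the rest.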

The assay is described as follows: ATP EC20 calcium response enhancers, parental CHO-K1 – cell-based, Fluo-8 calcium fluorescence, full deck, 1536-well, counter-screen for M1 PAM project, primary screen (AID 602247).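 Also: peak over basal fluorescence ratio in a 140 s read after ATP addition.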 The conditions noted are these: parental CHO-K1, ATP EC20, Fluo-8 calcium fluorescence; at 3 µM; stronger effect = higher value; 0% at ATP EC20, 100% at ATP max.
As for `O=C(CN1CCN(C(=S)NC2CCCC2)CC1)Nc1ccc(Oc2ccccc2)cc1`, the activation is -1.33%.

As to `COc1ccc(C(=O)N2CCC(C(=O)Nc3ccc(C)cc3)CC2)cc1`, the activation was 28.6%.

On to `CCOC(=O)c1ccc(N2C(=O)CC(Sc3nc(O)c(CC)c(=O)[nH]3)C2=O)cc1` (stereo unspecified), for which the activation was 11.8%.

On to `O=C(OCC(=O)N1CCN(C(=O)c2ccco2)CC1)c1ccccc1Cc1ccccc1`, for which the activation is 8.99%.

Take `CC(C)n1ncc2c(C(=O)NCc3ccccc3CN(C)C)cc(C3CC3)nc21`: the activation was -12.7%.

In the case of `Cc1ccc(NC(=O)CN(C)C(=O)c2ccc(Br)o2)cc1`, the activation is -2.97%.

On to `COc1ccc(OC)c(C(=O)NC(CC(N)=O)c2ccc(N3CCC(N4CCCCC4)CC3)c([N+](=O)[O-])c2)c1` (stereo unspecified), for which the activation was 26.1%.

Take `NC(=O)c1ncn([C@@H]2O[C@H](CN=C3NS(=O)(=O)c4ccccc43)[C@@H](O)[C@H]2O)n1`: the activation is 12.9%.

With `CC(=O)O[C@H]1CC[C@@]2(C)[C@@H](CC[C@@H]3[C@@H]2CC[C@]2(C)[C@@H](C(C)(C)O)C[C@@H]32)C1`, the activation is 4%.

As to `O=C(N[C@H]1C/C=C\C(c2cccc(F)c2)N(Cc2ccccc2)C(=O)C1)OCC1c2ccccc2-c2ccccc21` (stereo partly specified), the activation was -2.24%.

`Cc1cccc(CC2(O)C(=O)Nc3ccccc32)n1` (stereo unspecified): the activation is 12.3%.

With `CC(C)(C)c1ccc(/C=C2\Oc3c(ccc(O)c3CN3CCN(CCO)CC3)C2=O)cc1`, the activation is 4.37%.

Take `O=C(NCc1ccccc1)C(c1ccco1)N(C(=O)c1csnn1)c1ccccc1F` (stereo unspecified): the activation was -7%.

As to `CCC1CCCCN1C(=S)Nc1ccc(SC(F)F)cc1` (stereo unspecified), the activation is 3.06%.

As to `Cc1ccc([C@H]2N[C@]3(CCCN(Cc4ccccc4)C3=O)[C@H]3C(=O)N(Cc4ccccc4)C(=O)[C@@H]23)cc1`, the activation was 1.9%.

Take `O=C(Cn1cc(C(F)(F)F)ccc1=O)N/N=C/c1ccc(Cl)cc1Cl`: the activation is 3.42%.

With `Cc1c(Br)c([N+](=O)[O-])nn1C(C)C(=O)Nc1nccs1` (stereo unspecified), the activation is 3.45%.

As for `CC1(C(=O)NS(=O)(=O)c2cccs2)CCN1C(=O)Cc1ccc(-c2ccccc2)cc1` (stereo unspecified), the activation is 13%.

With `CCCN1CNC(=S)N(CCc2ccccc2)C1`, the activation is -4.97%.

On to `CC(=O)Nc1ccc(NC(=O)CSCc2cnn(-c3ccccc3)c2-n2cccc2)cc1`, for which the activation was 1.5%.

Consider `S=C(Nc1ccc2c(c1)OCO2)N1CCCC1`, for which the activation was 12.1%.

On to `Cn1c(=O)oc2cc(S(=O)(=O)N3CCC(C(=O)Nc4ccc(OC(F)(F)F)cc4)CC3)ccc21`, for which the activation is 29.6%.

In the case of `COC(C[C@@H](O)C[C@@H](O)[C@H](C)OCc1ccccc1)OC`, the activation is 17.1%.

For the compound `C[C@H]([C@@H](O)[C@@H](O)[C@@H](C)C(C)(C)C)[C@H]1CC[C@H]2C3CC[C@H]4C[C@H](OS(=O)(=O)O)[C@@H](OS(=O)(=O)O)C[C@]4(C)[C@H]3CC[C@]12C` (stereo partly specified), the activation was 46.3% (active).

As for `C[C@H](NC(=O)[C@@H]1CCCN1C(=O)[C@@H]1CCCN1C(=O)c1ccccc1)c1ccccc1`, the activation was 20.5%.

Regarding `Cc1ccc(N2CCN(c3ccc(C)cc3)C2c2ccccn2)cc1`, the activation was -7.38%.

As for `CC1(C)O[C@@H]2[C@H](O1)[C@@H](CO)O[C@H]2n1c(N2CCCCC2)nc2c(N)ncnc21`, the activation was 11.6%.

`CC(=O)NC1=NC(=O)CS1`: the activation was 15.2%.

`Cc1ccc(-c2ccc(C3=CC(=O)CC(C)(C)C3=O)cc2)cc1`: the activation was 8.88%.

Regarding `COc1ccccc1C(=O)N/C(=C/c1ccc2c(c1)OCO2)C(=O)Nc1cccc(C(=O)O)c1`, the activation was -17.7%.

In the case of `O=C(NC12CC3CC(CC(C3)C1)C2)N1CCCC(CO)C1` (stereo unspecified), the activation was 11.3%.

In the case of `CCOC(=O)C1CCN(CCC(=O)Nc2cccc(C)c2)CC1`, the activation is -4.96%.

For the compound `CCc1ccc(N2CC(C(=O)NC3=NCCS3)CC2=O)cc1` (stereo unspecified), the activation is -0.63%.

Turning to `CC(CC(=O)N1CCN(S(=O)(=O)c2ccccc2)CC1)n1cncn1` (stereo unspecified), the activation is 23.5%.

On to `Nc1scc(-c2ccncc2)c1Cl`, for which the activation is 13.6%.

As for `Cc1noc(NS(=O)(=O)c2ccc(NC(=O)c3oc4ccc(F)cc4c3C)cc2)c1C`, the activation is 14.4%.

As to `CSc1ccccc1C(=O)OCC(=O)N1CCN(C(C)=O)CC1`, the activation is 15.7%.

Take `COc1ccc(CN2C(=O)CC(Cc3ccc(C)cc3)C2=O)cc1OC` (stereo unspecified): the activation was 0.86%.

In the case of `CCOc1cc(/C=N/NC(=O)c2cc(-c3ccccc3)nc3ccccc23)ccc1O`, the activation was 40.7% (active).

In the case of `CC(C)COc1ccc(C(=O)OCC(=O)NCCC2=CCCCC2)cc1`, the activation was 0.12%.

Take `Cc1ccc(OC(=O)c2cncc(Br)c2)c(C)c1`: the activation is -0.46%.

In the case of `COc1ccc(OC)c(NC(=O)CSc2nc3cccnc3n2C)c1`, the activation is 9.99%.

For `CSc1ncccc1C(=O)OCc1ccc(Br)cc1`, the activation is 17%.

For `O=C(CCS(=O)(=O)c1ccccc1Cl)Nc1ccc(S(=O)(=O)Nc2ncccn2)cc1`, the activation was 7.81%.

On to `O=S(=O)(NCc1ccc2c(c1)OCO2)c1cccc2nsnc12`, for which the activation was -1.4%.

On to `CN1CCN(c2cc(=O)n(-c3ccc(Cl)cc3)c(=O)[nH]2)CC1`, for which the activation was 1.64%.

On to `O=c1[nH]c(CCl)nc2cc(-c3ccc(Cl)cc3)sc12`, for which the activation is 13%.

Consider `Cc1ccc(C(=O)N[C@H](C(=O)N2CCN(c3ncccn3)CC2)C(C)C)cc1`, for which the activation is 21.1%.

In the case of `Fc1cccc(Cc2noc(CN3CCN(c4cnccn4)CC3)n2)c1`, the activation is 10.6%.

As to `Cc1ccc(CC(=O)Nc2cccc(C#N)c2)cc1`, the activation was 18.7%.

With `COC(=O)Cn1cnc2scc(-c3ccc(C)c(C)c3)c2c1=O`, the activation was 12.6%.

For `O=[N+]([O-])c1ccc(N2CCN(c3ccc(F)cc3)CC2)cn1`, the activation was -7.83%.

Take `COc1cccc(-c2nc3n(n2)C(c2ccccc2Cl)C(C(N)=O)=C(C)N3)c1` (stereo unspecified): the activation was 3.28%.

As for `COc1ccccc1N1CCC(N2CCN(CC(C)(C)C)C(CCO)C2)CC1` (stereo unspecified), the activation was 15.1%.

With `OCC(O)C1OCOC(C(O)CO)C1O` (stereo unspecified), the activation was -2.45%.

For the compound `Cc1cc(C)n(-c2nnc(C)n2NC(=O)c2cccc(Cl)c2)n1`, the activation was 9.43%.

The values are drawn from PubChem BioAssay AID602247 (The Scripps Research Institute Molecular Screening Center, 2012).
